Source: PubChem BioAssay AID1159580 (chemical genetic matrix, 2015)
Where “and” joins values, the source holds several entries; their conditions need not be identical. Equal entries are not always repeated. About 2,000 (36%) of roughly 5,500 compounds were called active. Another 18% or so got no clear call; they are omitted. Rule as the data show it: active = normalized growth mostly below about 0.91 (no sharp cut-off); inconclusive = no clear call, values can overlap the other calls; inactive = mostly above about 0.92. This is one part of the list.

Assay: chemical genetic growth profiling, strain panel (AID 1159580);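 also: tested at 20 µM; growth read once vehicle control cultures reached saturation at 30 °C; 1 = growth at the plate median or of vehicle wells; lower values mean less growth of the strain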
Details: S. cerevisiae deletion strains, growth OD

Measured: normalized growth

Nc1ccc(N=Nc2ccccc2)c(N)n1
active: locus YAL021C, strain ccr4, hits give low values 0.597 | locus YAL026C, strain drs2, hits give low values 0.262 | locus YAL030W, strain snc1, hits give low values 0.909 | locus YBL061C, strain skt5, hits give low values 0.841 | locus YBR009C, strain hhf1, hits give low values 0.635 | locus YBR021W, strain FUR4, hits give low values 1.16 [resistant] | locus YBR023C, strain chs3, hits give low values 0.764 | locus YBR231C, strain swc5, hits give low values 0.742 | locus YBR279W, strain paf1, hits give low values 0.807 | locus YCL011C, strain gbp2, hits give low values 0.78 | locus YCL016C, strain dcc1, hits give low values 0.739 | locus YCL069W, strain vba3, hits give low values 0.725 | locus YDL192W, strain arf1, hits give low values 0.901 | locus YDR069C, strain doa4, hits give low values 0.846 | locus YDR137W, strain rgp1, hits give low values 0.351 | locus YDR195W, strain ref2 1.61 [resistant] | locus YDR297W, strain sur2, hits give low values 0.828 | locus YDR334W, strain swr1, hits give low values 0.833 | locus YDR335W, strain msn5, hits give low values 0.785 | locus YDR392W, strain spt3, hits give low values 0.6 | locus YEL003W, strain gim4, hits give low values 0.712 | locus YEL061C, strain CIN8 (second series), hits give low values 0.838 | locus YER015W, strain faa2, hits give low values 0.794 | locus YER016W, strain bim1, hits give low values 0.853 | locus YER111C, strain swi4, hits give low values 0.801 | locus YER155C, strain BEM2 (second series), hits give low values 0.226 | locus YFR010W, strain ubp6, hits give low values 0.862 | locus YGL173C, strain kem1, hits give low values 0.668 | locus YGL227W, strain vid30, hits give low values 0.83 | locus YGL240W, strain doc1, hits give low values 0.832 | locus YGL253W, strain hxk2, hits give low values 0.695 | locus YGR135W, strain pre9, hits give low values 0.854 | locus YHR013C, strain ard1, hits give low values 0.573 | locus YHR027C, strain rpn1, hits give low values 0.798 | locus YHR142W, strain chs7, hits give low values 0.543 | locus YJL095W, strain BCK1 (second series), hits give low values 0.478 | locus YJL129C, strain trk1, hits give low values 1.14 [resistant] | locus YJL164C, strain tpk1, hits give low values 0.759 | locus YJL166W, strain qcr8, hits give low values 0.494 | locus YJL187C, strain SWE1, hits give low values 0.727
inactive: locus YAL013W, strain DEP1, hits give low values 0.984 | locus YBR171W, strain sec66, hits give low values 0.96 | locus YBR229C, strain ROT2, hits give low values 1 | locus YCL029C, strain bik1, hits give low values 1.03 | locus YCR088W, strain abp1, hits give low values 0.945 | locus YDL005C, strain med2, hits give low values 1 | locus YDL035C, strain GPR1, hits give low values 0.932 | locus YDL040C, strain nat1, hits give low values 0.978 | locus YDL074C, strain BRE1, hits give low values 0.866 | locus YDL101C, strain DUN1, hits give low values 0.968 | locus YDL134C, strain PPH21, hits give low values 0.999 | locus YDL185W, strain tfp1, hits give low values 0.998 | locus YDR001C, strain nth1, hits give low values 1 | locus YDR101C, strain arx1, hits give low values 0.995 | locus YDR150W, strain NUM1, hits give low values 1.01 | locus YDR159W, strain sac3, hits give low values 0.884 | locus YDR162C, strain NBP2, hits give low values 0.939 | locus YDR318W, strain mcm21, hits give low values 0.951 | locus YDR388W, hits give low values 0.997 | locus YDR502C, strain sam2, hits give low values 0.954 | locus YEL037C, strain rad23, hits give low values 0.922 | locus YEL061C, strain CIN8, hits give low values 0.997 | locus YER110C, hits give low values 1.01 | locus YER155C, strain BEM2, hits give low values 1.03 | locus YER167W, strain BCK2, hits give low values 1.02 | locus YGL078C, strain dbp3, hits give low values 0.937 | locus YGL086W, strain mad1, hits give low values 0.971 | locus YGL167C, strain pmr1, hits give low values 0.977 | locus YGL248W, strain PDE1, hits give low values 0.989 | locus YGR078C, strain PAC10, hits give low values 0.918 | locus YGR229C, strain SMI1, hits give low values 0.996 | locus YGR252W, strain gcn5, hits give low values 0.943 | locus YHR030C, strain SLT2, hits give low values 0.995 and 0.956 | locus YHR079C, strain IRE1 (second series), hits give low values 0.99 | locus YHR079C, strain IRE1, hits give low values 0.965 | locus YHR094C, strain hxt1, hits give low values 1.02 | locus YHR129C, strain ARP1, hits give low values 1.01 | locus YHR200W, strain rpn10, hits give low values 0.983 | locus YIL066C, strain RNR3, hits give low values 0.956 | locus YIL073C, strain SPO22, hits give low values 0.972 | locus YIL125W, strain kgd1, hits give low values 1.02 | locus YIR030C, strain dcg1, hits give low values 1.02 | locus YJL092W, strain hpr5, hits give low values 0.945 | locus YJL095W, strain BCK1, hits give low values 0.833 and 0.952 | locus YJL115W, strain asf1, hits give low values 1.01 | locus YJL134W, strain LCB3, hits give low values 1 | locus YJL154C, strain vps35, hits give low values 0.98 | locus YJL168C, strain set2, hits give low values 1 | locus YJL187C, strain SWE1 (second series), hits give low values 0.961 | locus YJR043C, strain POL32, hits give low values 0.984 | locus YJR066W, strain TOR1, hits give low values 0.91
